Compound activity as filed in PubChem.
A selection: hits, their analogues and other compounds. The true share with any hit is near 1.6%.
LMNA splice mod: qHTS Assay for Modulators of Lamin A Splicing; HeLa LMNA splicing GFP/RFP minigene ratio, 48 h; Potency, µM (highest dose often 46.1 µM), without a hit: top-dose ratio change, negative = inhibition, hits mostly inhibitors; 200,000 tested, 0.01% active; active means well fitted inhibition curve with a large enough effect in the signal ratio, with a control signal flat, not every such curve was filed as active; inconclusive means small, poorly fitted or top-dose-only effect, or effect the other way, or a change in a side signal; the % refers to the signal ratio; further: potency means the concentration at half of the fitted maximal effect; on the % scale 0 is the no-effect control and ±100 the full control effect
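S3 HeLa stable clones carrying a lamin A-EGFP splicing minigene plus DsRed2 were seeded at 600 cells/well in Opti-MEM with 2% FBS, pin-dosed and incubated 48 h at 37°C. Acumen cytometry (488 nm) gave the GFP/RFP total-intensity ratio.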
IMPase Li cell: qHTS Assay for Identifying the Cell-Membrane Permeable IMPase Inhibitors: Potentiation with Lithium. CHO-M1 cells, IP1 TR-FRET (IP-One), carbachol + lithium. 210,000 tested, 0.35% active. AID 1457, 2008. Potency, µM (highest dose often 59.4 µM), inactives show at the top dose activity, negative = IMPase inhibition, hits mostly inhibitors;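 further: IP1 builds up when IMPase is blocked and the TR-FRET signal falls; potency means the concentration at half of the fitted maximal effect; plate controls were basal vehicle for no effect and high inhibitor control for full effect; nearly all actives have a fitted effect of over 50% in size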
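Steps: plate 2000 CHO-M1 cells per well and culture 16–30 h; add compound and lithium; incubate 30 min, 37C; add d2-IP1 tracer and Eu cryptate anti-IP1 antibody in lysis buffer; read after 10 min at room temperature.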
HTT ATP protect: qHTS Multiplex Assay to Identify Dual Action Probes in a Cell Model of Huntington: Cytoprotection (ATP). PC12 HTT-Q103 induced, cytoprotection, ATP luminescence, 40 h. 230,000 tested, 0.14% active. Potency, µM (highest dose often 56.4 µM), without a hit: cytoprotection (ATP increase), hits mostly activators; further: potency means the concentration at half of the fitted maximal effect; % of control where 0% means no effect; nearly all actives have a fitted effect of over 45% in size
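Compounds added alongside 100 nM tebufenozide, which induces toxic Q103 huntingtin exon 1-GFP in stable PC12 cells; surviving cells quantified by luminescent ATP measurement. Medium: phenol red-free DMEM, 5% equine and 5% calf serum.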
IMPase inh: qHTS Assay for Identifying the Cell-Membrane Permeable IMPase Inhibitors; Inositol monophosphatase 1 (Rattus norvegicus), P97697; AID 901, 2007; CHO-M1 cells, IP1 accumulation, HTRF TR-FRET ratio; 120,000 tested, under 10 active; inhibition (IP1 accumulation), % at 46.1 µM; active means well fitted curve in the direction sought with a large enough effect in the signal ratio, not every such curve was filed as active; inconclusive means small, poorly fitted or top-dose-only effect, or a change in a side signal; inactive means no such curve, though single readings can be large or run the other way; the % refers to the signal ratio;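 further: cells stimulated with carbachol in lithium chloride buffer; plate controls were DMSO basal wells for no effect and reference inhibitor wells for full effect; higher means more IMPase inhibition seen as more IP1 and lower FRET ratio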
Target sequence (P97697 whole entry, looked up): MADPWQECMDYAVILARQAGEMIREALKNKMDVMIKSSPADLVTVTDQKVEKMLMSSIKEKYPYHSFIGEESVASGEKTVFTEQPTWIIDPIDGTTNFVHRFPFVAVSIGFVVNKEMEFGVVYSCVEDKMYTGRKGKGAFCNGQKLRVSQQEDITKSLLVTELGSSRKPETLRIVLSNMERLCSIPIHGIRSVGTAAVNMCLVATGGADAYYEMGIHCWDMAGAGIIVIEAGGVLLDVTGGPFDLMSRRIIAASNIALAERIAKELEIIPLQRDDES
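In this qHTS, compounds (final up to 46 uM) act on CHO-M1 cells that are then activated through the M1 receptor with carbachol, in pH 7.4 buffer containing 50 mM LiCl, for 30 min. IP1 accumulation is quantified by the IP-One immunoassay.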
NPSR antag: qHTS Assay for Antagonists of the Neuropeptide S Receptor: cAMP Signal Transduction; Q6W5P4; CHO-NPSR cells, cAMP TR-FRET, antagonist mode; Potency, µM (top dose mostly 38.3 µM), inactives show at the highest dose activity change, negative = inhibition, actives largely listed as inhibitors; 220,000 tested, 1% active; further: potency means the concentration at half of the fitted maximal effect; on the % scale 0 is the no-effect control and ±100 the full control effect; nearly all actives have a fitted effect of over 50% in size
Target sequence (Q6W5P4 whole entry, looked up): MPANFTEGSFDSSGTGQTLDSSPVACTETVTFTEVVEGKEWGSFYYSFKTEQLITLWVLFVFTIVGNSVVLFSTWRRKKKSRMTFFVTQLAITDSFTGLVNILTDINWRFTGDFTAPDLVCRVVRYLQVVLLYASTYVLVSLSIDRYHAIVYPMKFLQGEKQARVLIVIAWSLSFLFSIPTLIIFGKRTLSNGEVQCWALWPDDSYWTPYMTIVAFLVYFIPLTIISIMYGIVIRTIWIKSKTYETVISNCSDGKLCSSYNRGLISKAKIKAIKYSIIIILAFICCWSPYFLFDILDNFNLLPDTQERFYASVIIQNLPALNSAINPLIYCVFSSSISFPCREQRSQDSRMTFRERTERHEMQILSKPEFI
HTT aggregate: qHTS Multiplex Assay to Identify Dual Action Probes in a Cell Model of Huntington: Aggregate Formation (GFP); PC12 HttQ103-GFP aggregates, Acumen cytometry, 40 h; Potency, µM (titrated, usually from 46.1 µM), for inactives: at the highest dose activity change, negative = inhibition, hits mostly inhibitors; 220,000 tested, 1.1% active; further: potency means the concentration at half of the fitted maximal effect; on the % scale 0 is the no-effect control and ±100 the full control effect; nearly all actives have a fitted effect of over 60% in size
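Aggregate formation scored by laser-scanning cytometer (488 excitation, 500–530 emission) in lysed PC12 cells expressing Q103-GFP after 100 nM tebufenozide induction; library tested in dose series, with ATPLite reagent added in the multiplex.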
* marks the source's active call; other numbers are inactive results; [ ] = dose if it differs, or a comment. Unless noted, the call rests on the fitted dose curve; in most records, active means well fitted curve in the direction sought with a large enough effect; inconclusive means small, poorly fitted or top-dose-only effect, or another doubt; inactive means no such curve, though single readings can be large; an effect the other way counts as inactive or inconclusive.

CC1(C(=O)O)CCC2(C)CCC3(C)C(=CC(=O)C4C5(C)CCC(O)C(C)(C)C5CCC43C)C2C1 (stereo not given) was read as HTT ATP protect -62% and HTT aggregate -8%.
`Cc1nc(Nc2c(Cl)cccc2Cl)sc1C(=O)Nc1ccccc1` gave LMNA splice mod inconclusive, IMPase Li cell 5%, HTT ATP protect -15%[10 µM], IMPase inh 8, NPSR antag -17% and HTT aggregate 11µM*.
CC(C)=CCC1C(=O)N(c2ccccc2)N(c2ccccc2)C1=O was read as LMNA splice mod inconclusive, HTT ATP protect 73% and HTT aggregate 20%.
O=C(Nc1nnc(C2CC2)o1)c1ccc(S(=O)(=O)N2CCCc3ccccc32)cc1 was read as LMNA splice mod inconclusive, IMPase Li cell 6%[38.3 µM], HTT ATP protect -17%, IMPase inh -2, NPSR antag -8%[46.1 µM] and HTT aggregate 11µM*.
N=C(N)SCCSC(=N)N was read as IMPase Li cell -2% and HTT ATP protect -1%[10 µM].
For CC(=O)N1CCc2cc(S(=O)(=O)NC3CCCc4ccccc43)ccc21 (stereo not given) the results were LMNA splice mod inconclusive, IMPase Li cell 14%, HTT ATP protect 38%[10 µM], IMPase inh -11, NPSR antag -9%[46.1 µM] and HTT aggregate 7.1µM*.
Screening COC(=O)c1ccccc1NC(=O)CSc1nnnn1-c1ccc(C)cc1C returned LMNA splice mod inconclusive, IMPase Li cell 10µM*, HTT ATP protect -13%[0.074 µM], IMPase inh 11, NPSR antag -27%[46.1 µM] and HTT aggregate 17%[9.22 µM].
Screening N#Cc1cc([N+](=O)[O-])cnc1N(CCO)CCO returned LMNA splice mod -7%, IMPase Li cell -3%, HTT ATP protect 14%[10 µM], NPSR antag 0% and HTT aggregate 13µM*.
`CN(C)C(=O)c1ccc(-c2nc(NCc3ccccc3)c3ccccc3n2)cc1` gave LMNA splice mod inconclusive, IMPase Li cell -10% and HTT ATP protect -26%.
COc1ccccc1NC(=S)N=Nc1c(O)[nH]c2ccc(Br)cc12 was read as HTT ATP protect 10%[10 µM], NPSR antag -8% and HTT aggregate -20%[9.22 µM].
Cc1ccc(/C=C2\Oc3c(ccc(O)c3CN3CCN(C)CC3)C2=O)cc1 was read as IMPase Li cell 4%, HTT ATP protect -6%, NPSR antag 7.9µM* and HTT aggregate -3%.
O=C(c1csnn1)N1CCC[C@@]2(CCN(c3ncccn3)C2)C1 was read as IMPase Li cell 5% and HTT ATP protect 0%.
For N#Cc1c(-c2ccco2)nc(SCc2ccc(F)cc2)[nH]c1=O the results were LMNA splice mod 5%, IMPase Li cell 13µM*, HTT ATP protect -13%, IMPase inh inconclusive, NPSR antag 7.9µM* and HTT aggregate -28%.
`COc1ccc(-n2c(=O)cnc3cnc(N4CCOCC4)nc32)cc1` gave LMNA splice mod -7%, IMPase Li cell 4% and HTT ATP protect -36%.
For N#Cc1ccccc1-c1ccc2ncnc(NCCN3CCOCC3)c2c1 the results were LMNA splice mod -3%, IMPase Li cell -2% and HTT ATP protect -14%.
`CCOC(=O)c1cccc2c1-c1ccccc1/C2=N/O` gave LMNA splice mod 15%, IMPase Li cell -1%[38.3 µM], HTT ATP protect 19%, IMPase inh 9, NPSR antag -8%[46.1 µM] and HTT aggregate -5%.
Screening COc1ccccc1NC(=O)c1sc(NC(=O)c2ccco2)c(C#N)c1C returned LMNA splice mod 22%, IMPase Li cell 26%[38.3 µM], HTT ATP protect -1%, IMPase inh -9, NPSR antag -1%[46.1 µM] and HTT aggregate -8%.
CC[N+]1(C)C2CCC1CC(OC(=O)[C@H]1CCC(C(=O)OC3CC4CCC(C3)[N+]4(C)CC)(c3ccccc3)c3ccccc31)C2 (stereo not given in full) was read as IMPase Li cell -16% and HTT ATP protect -34%.
For Cn1c(-c2c(N)n(CCc3ccccc3)c3nc4ccccc4nc23)nc2ccccc21 the results were LMNA splice mod inconclusive, IMPase Li cell -18%[38.3 µM], HTT ATP protect -43%, IMPase inh -12, NPSR antag -15%[46.1 µM] and HTT aggregate -29%.
Screening C=CCCC(=O)Nc1nc(C)c(-c2csc(Nc3cc(OC)ccc3OC)n2)s1 returned LMNA splice mod inconclusive, IMPase Li cell 30%[38.3 µM], HTT ATP protect -106%, IMPase inh 8, NPSR antag -4%[46.1 µM] and HTT aggregate 10µM*.
O=[N+]([O-])c1ccc(N=Nc2ccc(O)cc2O)cc1 was read as LMNA splice mod inconclusive, IMPase Li cell 19%[38.3 µM], HTT ATP protect -147%, IMPase inh 5, NPSR antag 10µM* and HTT aggregate 1.3µM*.
Cc1ccc(SCC(=O)N2c3ccccc3Sc3ccccc32)cc1 was read as LMNA splice mod 6%, IMPase Li cell 24%[38.3 µM], HTT ATP protect -36%, IMPase inh 14, NPSR antag inconclusive and HTT aggregate 16µM*.
Screening CC(=O)Nc1nc2ncc(C=O)nc2c(=O)[nH]1 returned IMPase Li cell 2% and HTT ATP protect -6%[10 µM].
For CCOc1ccc(C(C)NC(=S)NC2CCCCC2)cc1 (stereo not given) the results were IMPase Li cell 6%, HTT ATP protect 9%[10 µM], NPSR antag -22% and HTT aggregate 0.56µM*.
`O=C(O)CCC(=O)N1N=C(c2c(-c3ccccc3)c3cc(Cl)ccc3[nH]c2=O)CC1c1cccs1` (stereo not given) gave LMNA splice mod -3%, IMPase Li cell -7%, HTT ATP protect 2.8µM*, NPSR antag -4% and HTT aggregate -6%.
COc1cc2c(cc1OC)[C@H](c1ccccc1)CN(C)CC2 was read as HTT ATP protect -13%[1.9 µM] and IMPase inh 4.
Cc1ccccc1NC1=C/C(=N\S(=O)(=O)c2cccs2)c2ccccc2C1=O was read as LMNA splice mod inconclusive, IMPase Li cell 52%[38.3 µM], HTT ATP protect -111%, IMPase inh 9, NPSR antag 3.2µM* and HTT aggregate 1.4µM*.
For CCOC(=O)c1nnc(-c2ccc(C)cc2)nc1Oc1ccccc1Cl the results were LMNA splice mod -21%, IMPase Li cell 2%[38.3 µM], IMPase inh -12[1.84 µM], NPSR antag -27%[46.1 µM] and HTT aggregate 22µM*.
